PubChem BioAssay (NCATS)
Results filed as inconclusive are left out. The source made the active and inactive calls. Unless noted, calls come from the whole dose curve; as a rule, active = well fitted curve in the direction sought with a large enough effect; inconclusive = small, poorly fitted or top-dose-only effect, or another doubt; inactive = no such curve, though single readings can be large; an effect the other way counts as inactive or inconclusive.

What was measured:
[1] = target: DNA dC->dU-editing enzyme APOBEC-3G (Homo sapiens) (UniProt Q9HC16); assay: qHTS for inhibitors of Vif-A3G interactions: Validation (AID 588379); note: 0% is about no effect
How it was run: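 Yellow fluorescence (Ex 488, Em 500-530) of Vif-coexpressing HeLa A3G-eYFP cells, scanned by Acumen cytometer, reports blocked A3G degradation. Cells plated at 700/well overnight at 37 deg C before compound addition, then a further overnight compound incubation at 37 deg C.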

[2] = target: Peroxisome proliferator-activated receptor delta (Homo sapiens) (UniProt Q03181); assay: qHTS assay for small molecule agonists of peroxisome proliferator-activated receptor delta signaling (AID 588534; calls by dose curve;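 note: 0% = DMSO basal wells and 100% = positive control agonist at 10 µM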)
How it was run: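 Agonist-mode qHTS; reporter cells, 5 hrs 37 C pre-incubation; compound titration, 18 hrs 37 C; CCF4 dye, 2 hrs RT; fluorescence read. EC50/efficacy via Hill fit.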

[3] = qHTS assay for small molecule antagonists of peroxisome proliferator-activated receptor delta signaling (AID 588535); settings: HEK293T PPARd-UAS-bla, beta-lactamase FRET ratio, 18 h; 460 nm channel;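 note: cells co-treated with a PPAR-delta agonist as stimulator during compound exposure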
How it was run: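 Titrations were run on PPAR-delta-UAS-bla HEK293T cells in charcoal/dextran-stripped serum, incubated 18 h at 37 C. CCF4 fluorescence (460/530 nm) after 2 h RT; Hill equation yields IC50 and maximal response.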

[4] = target: Vitamin D3 receptor (Homo sapiens) (UniProt P11473); assay: qHTS assay for small molecule antagonists of vitamin D receptor signaling (AID 588541; calls by dose curve;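 note: receptor activated by calcitriol during compound treatment; series mostly up to about 77 µM; % is set by controls: 0 for no effect and ±100 for the full control effect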)
How it was run: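 Antagonist-mode beta-lactamase reporter assay: HEK293T VDR-UAS-bla cells were exposed to titrated compound alongside 1-alpha,25-dihydroxyvitamin D3 at 3 nM final for 16 h. Values were normalized to the 50 nM agonist control and DMSO basal, with IC50 and efficacy from Hill equation fits.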

[5] = target: Vitamin D3 receptor (Homo sapiens) (UniProt P11473); assay: qHTS assay for small molecule agonists of vitamin D receptor signaling (AID 588543; calls by dose curve;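 note: 0% = DMSO basal and 100% = reference agonist control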)
How it was run: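 Agonist-mode beta-lactamase reporter: HEK293T VDR-UAS-bla cells in charcoal-stripped 2% FBS, compound series 16 h 37 C, CCF4 2 h RT. EC50 from Hill fit, scaled against DMSO and 50 nM calcitriol control.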

[6] = qHTS assay for small molecule agonists of retinoid X receptor alpha signaling (AID 588544); settings: HEK293T RXRa-UAS-bla, beta-lactamase reporter, 18 h; 530 nm emission
[7] = qHTS assay for small molecule antagonists of retinoid X receptor alpha signaling (AID 588546; active = well fitted inhibition curve with a large enough effect in the signal ratio, with a control signal flat, not every such curve was filed as active; the % refers to the signal ratio;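 note: cells stimulated with 9-cis-retinoic acid as agonist; % is set by controls: 0 for no effect and ±100 for the full control effect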); settings: HEK293T RXRa-UAS-bla, beta-lactamase ratio, antagonist mode; measured here: W530 green channel, cytotoxicity proxy
How it was run: (§1)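 Beta-lactamase reporter inhibition, read as CCF4 fluorescence ratio (ex 405, em 460/530 nm) after 2 h at RT. HEK293T UAS-bla cells, 2500/well, were stimulated with 9-cis-RA at 500 or 100 nM final alongside test compound for 18 h at 37 C.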

[8] = target: Retinoic acid receptor RXR-alpha (Homo sapiens) (UniProt P19793); assay: as above; settings: HEK293T RXRa-UAS-bla, beta-lactamase ratio, antagonist mode
How it was run: as §1

[9] = target: Thyroid hormone receptor beta (Homo sapiens) (UniProt P10828); assay: qHTS assay for small molecule antagonists of thyroid hormone receptor beta signaling (AID 588547; active = well fitted inhibition curve with a large enough effect in the signal ratio, with a control signal flat, not every such curve was filed as active; the % refers to the signal ratio;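 note: cells stimulated with 0.4 nM T3 agonist during compound exposure; series mostly up to about 77 µM; % is set by controls: 0 for no effect and ±100 for the full control effect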); settings: TR-UAS-bla HEK293, beta-lactamase ratio, antagonist mode, 18 h
How it was run: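 Inhibition of T3-driven (0.4nM final) beta-lactamase reporter activity was measured over 0.59 nM to 92 uM compound after 18 h at 37 C. The cells were GripTite HEK293 TR-UAS-bla in charcoal/dextran-stripped serum, with CCF4 ratio read-out and IC50 from Hill fits.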

[10] = qHTS assay for small molecule agonists of the antioxidant response element (ARE) signaling pathway (AID 651741; active = well fitted activation curve with a large enough effect in the signal ratio; the % refers to the signal ratio; note: % of control where 0% means no effect)
How it was run: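 Beta-lactamase reporter under ARE control in HepG2 cells, 2,000 per well, was induced by 16 h compound treatment at 37 C. Read-out was fluorescence from LiveBLAzer B/G FRET substrate after 2 h at room temperature.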

[11] = qHTS assay for small molecule activators of the p53 signaling pathway (AID 651743; active = well fitted activation curve with a large enough effect in the signal ratio, not every such curve was filed as active; the % refers to the signal ratio; note: series mostly up to about 92 µM; % of control where 0% means no effect); settings: HCT-116 p53RE-bla, beta-lactamase FRET ratio, 16 h; activation: stronger effect = higher value
How it was run: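 After 16 hours compound treatment at 37 C, HCT-116 cells stably expressing p53RE-driven beta-lactamase were loaded with LiveBLAzer B/G FRET substrate for 2 hours at room temperature. Fluorescence intensity served as the p53 activation read-out.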

[12] = qHTS assay for small molecule activators of the nuclear factor-kappa B (NF-kB) signaling pathway (AID 651749; active = well fitted activation curve with a large enough effect in the signal ratio; the % refers to the signal ratio; note: series mostly up to about 77 µM; % of control where 0% means no effect); settings: NF-kB-bla ME-180 cells, beta-lactamase FRET ratio, 16 h; activation: stronger effect = higher value
How it was run: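 Activation measured after 16 hr compound treatment at 37C, 5% CO2, of 2,000 ME-180 cells/well stably expressing an NF-kB response element–driven beta-lactamase reporter, via FRET-disruption fluorescence.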

[13] = qHTS assay for environmental chemicals that activate the Aryl hydrocarbon Receptor (AhR) signaling pathway (AID 651777); settings: 1A2-DRE human hepatoma cells, luciferase, 24 h; activation: stronger effect = higher value; note: % of control where 0% means no effect; nearly all actives have a fitted effect of over 15% in size
How it was run: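 AhR activation is scored as a rise in luciferase from a stable DRE–CYP1A2 promoter construct in human hepatoma cells. Treatment lasts 24 hr at 37 C; detection uses One-Glo after 30 min at room temperature.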

[14] = target: Peroxisome proliferator-activated receptor alpha (Homo sapiens) (UniProt Q07869); assay: qHTS assay for small molecule agonists of the peroxisome proliferator-activated receptor alpha (PPARalpha) signaling pathway (AID 651778); settings: PathHunter PPARalpha complementation, chemiluminescence, 6 h; stronger effect = higher value; note: % of control where 0% means no effect
How it was run: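 Chemiluminescence from complemented enzyme reported PPARalpha activation in cells after 6 hr of compound treatment at 37 C. The detection reagent was incubated for 60 min at room temperature, and compounds were scored as agonists.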

[15] = qHTS assay for small molecule agonists of the antioxidant response element (ARE) signaling pathway measured by Nrf2-dependant transcriptional activity (AID 720636; active = well fitted curve in the direction sought with a large enough effect in the repeat runs; an effect the other way counts as inactive or inconclusive;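 note: HepG2 cells with an ARE-driven luciferase reporter; % of control where 0% means no effect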)
How it was run: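 First, ARE-luc HepG2 cells attached for 6 hr at 37 C in 1% dialyzed FBS medium. Next, compound or DMSO was added and incubated 16 hr. Finally, ONE-Glo reagent was added and luminescence measured after 30 min.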

[16] = qHTS assay for small molecule agonists of the antioxidant response element (ARE) signaling pathway measured by Nrf2-dependant transcriptional activity - cell viability counter screen (AID 720653; active = well fitted curve in the direction sought with a large enough effect in the repeat runs; an effect the other way counts as inactive or inconclusive; note: % is set by controls: 0 for no effect and ±100 for the full control effect); settings: ARE-bla HepG2 viability, CellTiter-Glo ATP luminescence, 16 h; stronger effect = lower value
How it was run: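 Cytotoxicity counter screen: intracellular ATP quantified by CellTiter-Glo luminescence in the same ARE-bla HepG2 plates, after 16 h compound exposure and a 2 h beta-lactamase substrate step.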

[17] = qHTS assay for cell viability of HEK293 cells (AID 743288); settings: ATP luminescence (CellTiter-Glo), 18 h; max response: stronger effect = lower value; note: % is set by controls: 0 for no effect and ±100 for the full control effect; nearly all actives have a fitted effect of over 50% in size
How it was run: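 Readout is luciferase-coupled ATP content (CellTiter-Glo luminescence, 30 min room temperature) as a measure of metabolically competent cells. Parental HEK293 cells were plated 5 h or more before compound addition, then treated 18 h at 37 C.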

[18] = qHTS assay for cell viability of the p53RE-bla HCT-116 cell line (AID 743292); note: % is set by controls: 0 for no effect and ±100 for the full control effect; nearly all actives have a fitted effect of over 55% in size
How it was run: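 Quantitative high-throughput format: compounds in DMSO were pinned onto p53RE-bla HCT-116 cells (4,000/well) and incubated 16 h at 37 C. Total intracellular ATP, read by CellTiter-Glo luminescence, reflects viable cell number.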

[19] = target: Nuclear receptor subfamily 1 group I member 2 (Rattus norvegicus) (UniProt Q9R1A7); assay: qHTS assay for small molecule activators of the rat pregnane X receptor (rPXR) signaling pathway (AID 651751; call rule not given here; note: 0% is about no effect); settings: rPXR reporter cells, luciferase (One-Glo), 24 h
Sequence of Nuclear receptor subfamily 1 group I member 2 (Rattus norvegicus) (Q9R1A7 whole entry, looked up): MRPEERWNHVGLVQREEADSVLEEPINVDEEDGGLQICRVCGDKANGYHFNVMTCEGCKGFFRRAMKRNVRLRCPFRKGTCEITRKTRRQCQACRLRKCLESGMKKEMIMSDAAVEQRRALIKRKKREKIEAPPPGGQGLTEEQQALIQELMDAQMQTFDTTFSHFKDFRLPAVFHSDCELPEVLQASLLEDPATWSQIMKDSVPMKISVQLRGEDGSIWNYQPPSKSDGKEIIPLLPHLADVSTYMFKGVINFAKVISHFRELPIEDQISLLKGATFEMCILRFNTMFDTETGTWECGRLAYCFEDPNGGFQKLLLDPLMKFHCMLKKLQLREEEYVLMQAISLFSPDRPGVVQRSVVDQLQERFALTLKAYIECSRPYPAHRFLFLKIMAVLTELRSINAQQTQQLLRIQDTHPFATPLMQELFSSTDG

Sequence of Vitamin D3 receptor (Homo sapiens) (P11473 whole entry, looked up): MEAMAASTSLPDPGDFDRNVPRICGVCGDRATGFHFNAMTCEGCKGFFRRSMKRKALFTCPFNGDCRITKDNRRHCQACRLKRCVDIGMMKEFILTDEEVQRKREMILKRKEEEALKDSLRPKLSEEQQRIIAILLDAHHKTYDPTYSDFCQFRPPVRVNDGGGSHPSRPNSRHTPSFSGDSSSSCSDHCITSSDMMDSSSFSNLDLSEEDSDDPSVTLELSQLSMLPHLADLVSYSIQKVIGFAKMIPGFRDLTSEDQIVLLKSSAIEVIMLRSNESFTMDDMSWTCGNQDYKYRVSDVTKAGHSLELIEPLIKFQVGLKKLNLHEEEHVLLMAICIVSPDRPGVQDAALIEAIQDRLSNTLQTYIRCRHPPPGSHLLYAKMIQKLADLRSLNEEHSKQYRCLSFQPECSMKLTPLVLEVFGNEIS
Sequence of Peroxisome proliferator-activated receptor alpha (Homo sapiens) (Q07869 whole entry, looked up): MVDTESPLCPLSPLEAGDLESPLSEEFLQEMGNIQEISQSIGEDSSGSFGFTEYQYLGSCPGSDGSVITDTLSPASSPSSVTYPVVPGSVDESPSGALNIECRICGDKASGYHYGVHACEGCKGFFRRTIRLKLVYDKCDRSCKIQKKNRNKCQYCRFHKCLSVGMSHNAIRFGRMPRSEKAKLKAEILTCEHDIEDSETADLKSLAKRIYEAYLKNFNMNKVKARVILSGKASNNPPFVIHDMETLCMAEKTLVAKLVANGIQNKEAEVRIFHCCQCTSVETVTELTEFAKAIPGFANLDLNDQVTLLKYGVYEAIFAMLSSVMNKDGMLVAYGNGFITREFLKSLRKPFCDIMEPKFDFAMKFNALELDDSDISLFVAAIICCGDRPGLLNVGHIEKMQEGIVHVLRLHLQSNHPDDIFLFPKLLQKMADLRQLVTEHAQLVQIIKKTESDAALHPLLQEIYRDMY
Sequence of Peroxisome proliferator-activated receptor delta (Homo sapiens) (Q03181 whole entry, looked up): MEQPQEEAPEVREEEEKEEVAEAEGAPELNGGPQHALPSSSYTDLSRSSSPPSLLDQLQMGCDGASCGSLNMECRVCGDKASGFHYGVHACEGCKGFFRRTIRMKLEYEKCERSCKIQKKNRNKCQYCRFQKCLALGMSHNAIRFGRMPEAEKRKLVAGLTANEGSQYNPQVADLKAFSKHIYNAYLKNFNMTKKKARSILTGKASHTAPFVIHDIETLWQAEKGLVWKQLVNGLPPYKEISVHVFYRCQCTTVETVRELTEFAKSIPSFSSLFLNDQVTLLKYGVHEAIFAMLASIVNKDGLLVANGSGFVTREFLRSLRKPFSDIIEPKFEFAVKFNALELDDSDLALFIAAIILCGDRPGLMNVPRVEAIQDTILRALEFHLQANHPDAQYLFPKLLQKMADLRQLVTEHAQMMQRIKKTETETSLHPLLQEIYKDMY
Sequence of Retinoic acid receptor RXR-alpha (Homo sapiens) (P19793 whole entry, looked up): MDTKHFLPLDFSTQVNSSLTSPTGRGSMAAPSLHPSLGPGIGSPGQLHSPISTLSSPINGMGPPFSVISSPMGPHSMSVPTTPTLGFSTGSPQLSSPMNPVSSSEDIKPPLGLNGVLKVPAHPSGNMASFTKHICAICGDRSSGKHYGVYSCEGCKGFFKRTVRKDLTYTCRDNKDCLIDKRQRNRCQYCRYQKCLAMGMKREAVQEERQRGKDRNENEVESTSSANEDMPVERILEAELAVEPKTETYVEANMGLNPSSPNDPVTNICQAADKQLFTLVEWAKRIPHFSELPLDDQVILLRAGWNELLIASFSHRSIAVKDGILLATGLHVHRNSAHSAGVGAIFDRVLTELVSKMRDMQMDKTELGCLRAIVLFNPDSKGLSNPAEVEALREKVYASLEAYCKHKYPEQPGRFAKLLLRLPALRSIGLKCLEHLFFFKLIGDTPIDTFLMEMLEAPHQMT
Sequence of DNA dC->dU-editing enzyme APOBEC-3G (Homo sapiens) (Q9HC16 whole entry, looked up): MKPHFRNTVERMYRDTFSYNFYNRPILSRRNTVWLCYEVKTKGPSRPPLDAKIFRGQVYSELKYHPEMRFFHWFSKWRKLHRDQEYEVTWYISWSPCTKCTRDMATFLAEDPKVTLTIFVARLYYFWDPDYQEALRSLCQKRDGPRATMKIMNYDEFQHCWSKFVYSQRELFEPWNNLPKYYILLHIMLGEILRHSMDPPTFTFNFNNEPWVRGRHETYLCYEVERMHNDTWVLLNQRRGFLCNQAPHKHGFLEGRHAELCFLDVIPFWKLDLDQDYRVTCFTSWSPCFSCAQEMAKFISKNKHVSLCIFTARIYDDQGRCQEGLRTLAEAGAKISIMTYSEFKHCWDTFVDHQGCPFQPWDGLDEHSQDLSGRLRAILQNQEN
Sequence of Thyroid hormone receptor beta (Homo sapiens) (P10828 whole entry, looked up): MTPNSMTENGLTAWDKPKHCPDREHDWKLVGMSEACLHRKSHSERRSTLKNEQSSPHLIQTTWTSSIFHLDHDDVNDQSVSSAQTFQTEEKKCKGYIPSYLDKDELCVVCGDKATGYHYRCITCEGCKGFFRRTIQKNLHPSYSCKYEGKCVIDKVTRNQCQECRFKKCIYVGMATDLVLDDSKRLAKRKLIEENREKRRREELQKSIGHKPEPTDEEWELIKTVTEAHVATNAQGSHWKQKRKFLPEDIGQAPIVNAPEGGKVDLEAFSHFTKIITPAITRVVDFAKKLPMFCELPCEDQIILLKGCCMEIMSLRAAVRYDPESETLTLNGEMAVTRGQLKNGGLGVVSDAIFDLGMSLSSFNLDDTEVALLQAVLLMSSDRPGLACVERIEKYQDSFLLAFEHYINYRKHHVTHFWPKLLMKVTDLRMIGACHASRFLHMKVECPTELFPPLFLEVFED

C=C[C@H]1CN2CCC1C[C@@H]2C(O)c1ccnc2ccccc12 (stereo partly drawn)
inactive: outcome [1]

CCS(=O)CCSP(=O)(OC)OC (stereo not drawn)
inactive: outcome [2] | outcome [4] | outcome [5] | max response [8] 8.07% | activity change % (negative = inhibition) [9] -3.19% | Potency [10] | activation [11] -0.772% | activation [12] -0.59% | activation [13] -0.491% | max response [14] -0.0185% | outcome [15] | max response [16] -6.55% | max response [17] -4.96% | Potency [18] | max response [19] -2.51%
-0.327%: max response [7]
34.5%: max response [3]
-13.5%: max response [6]

C[C@]1(C(=O)O)CCC[C@]2(C)c3cc(O)ccc3CC[C@@H]12
inactive: outcome [1]

CC(C)Nc1nc(Cl)nc(NC(C)C)n1
7.09%: max response [6]
inactive: outcome [2] | outcome [4] | outcome [5] | max response [8] -2.39% | activation [11] -2.19% | activation [13] 0.683% | max response [14] -0.58% | outcome [15] | max response [16] -2.76% | max response [17] -5.95% | Potency [18] | max response [19] -1.62%
16.2%: max response [3]
-10.2%: max response [7]

CC(C)(O)[C@@H]1C2OC(=O)[C@@H]1[C@]1(O)C[C@H]3O[C@]34C(=O)O[C@H]2[C@]14C
inactive: outcome [1]

C=C[C@H]1CN2CC[C@H]1C[C@H]2c1[nH]c2ccccc2c1CCO
inactive: outcome [1]

CC(C)N1C(=O)c2ccccc2NS1(=O)=O
inactive: outcome [2] | outcome [4] | max response [8] 0.0964% | activity change % (negative = inhibition) [9] -1.01% | Potency [10] | activation [11] 2.08% | activation [12] -0.185% | max response [14] -0.187% | outcome [15] | max response [16] 7.65% | max response [17] -4.24% | Potency [18] | max response [19] -1.76%
55.3%: max response [3]
-4.57%: max response [7]
-6.21%: max response [6]
